# Like-named read-outs stand apart in the source and are kept apart here.
# Tests used:
# Design in all cases: species or system human, MV4-11 + K-562 + COLO205 + SK-N-BE2 + OVCAR-8
# [1] = system: MAPK10; details: read-out: apparent Kd; compound concentrations:100 nM and 1000 nM (sheet 'Samples'); n = 1
# [2] = system: MAPK11; details: read-out: apparent Kd, n = 1
# [3] = system: MAPK14; details: read-out: apparent Kd, n = 1
# [4] = system: MAPK8; details: read-out: apparent Kd; compound concentrations:100 nM and 1000 nM (sheet 'Samples'); n = 1
# [5] = system: MAPK9; details: read-out: apparent Kd; compound concentrations:100 nM and 1000 nM (sheet 'Samples'); n = 1
# [6] = system: NLK; details: read-out: apparent Kd; compound concentrations:100 nM and 1000 nM (sheet 'Samples'); n = 1
# [7] = system: PIP4K2C; details: read-out: apparent Kd; compound concentrations:100 nM and 1000 nM (sheet 'Samples'); n = 1
# [8] = system: MAP3K6; details: read-out: apparent Kd; compound concentrations: 100 nM and 1000 nM (sheet 'Samples'), CATDS: 0.469017197153689; n = 1
# [9] = system: MAPKAPK2; details: read-out: apparent Kd; compound concentrations:100 nM and 1000 nM (sheet 'Samples'); n = 1
# [10] = system: MAP3K1; details: read-out: apparent Kd, n = 1
# [11] = system: PLK1; details: read-out: apparent Kd; compound concentrations: 100 nM and 1000 nM (sheet 'Samples'), CATDS: 0.48589470973507998; n = 1
# [12] = system: SLK; details: read-out: apparent Kd; compound concentrations: 100 nM and 1000 nM (sheet 'Samples'), CATDS: 0.160364449090587; n = 1
# [13] = system: STK10; details: read-out: apparent Kd; compound concentrations: 100 nM and 1000 nM (sheet 'Samples'), CATDS: 0.19500034290566101; n = 1
# [14] = system: MAP2K1; details: read-out: apparent Kd; compound concentrations:100 nM and 1000 nM (sheet 'Samples'); n = 1
# [15] = system: MAP2K5; details: read-out: apparent Kd; compound concentrations:100 nM and 1000 nM (sheet 'Samples'); n = 1
# [16] = system: RIPK2; details: read-out: apparent Kd; compound concentrations:100 nM and 1000 nM (sheet 'Samples'); n = 1
# [17] = system: STK26; details: read-out: apparent Kd; compound concentrations: 100 nM and 1000 nM (sheet 'Samples'), CATDS: 0.44700655759470098; n = 1
# [18] = system: MAP2K2; details: read-out: apparent Kd; compound concentrations:100 nM and 1000 nM (sheet 'Samples'); n = 1
# [19] = system: NQO1; details: read-out: apparent Kd; compound concentrations:100 nM and 1000 nM (sheet 'Samples'); n = 1
# [20] = system: PIK3CB; details: read-out: apparent Kd; compound concentrations:100 nM and 1000 nM (sheet 'Samples'); n = 1
# [21] = system: PIK3CD; details: read-out: apparent Kd; compound concentrations: 100 nM and 1000 nM (sheet 'Samples'), CATDS: 0.441724722045092; n = 1
# [22] = system: NUAK2; details: read-out: apparent Kd; compound concentrations:100 nM and 1000 nM (sheet 'Samples'); n = 1
# [23] = system: PAICS; details: read-out: apparent Kd; compound concentrations:100 nM and 1000 nM (sheet 'Samples'); n = 1
# [24] = system: PIK3CG; details: read-out: apparent Kd; compound concentrations:100 nM and 1000 nM (sheet 'Samples'); n = 1
# [25] = system: JAK2; details: read-out: apparent Kd; compound concentrations: 100 nM and 1000 nM (sheet 'Samples'), CATDS: 0.47869568713999899; n = 1
# [26] = system: PBK; details: read-out: apparent Kd; compound concentrations:100 nM and 1000 nM (sheet 'Samples'); n = 1
# [27] = system: PTK6; details: read-out: apparent Kd; compound concentrations:100 nM and 1000 nM (sheet 'Samples'); n = 1
# [28] = system: RIPK3; details: read-out: apparent Kd; compound concentrations:100 nM and 1000 nM (sheet 'Samples'); n = 1
# [29] = system: SIK2; details: read-out: apparent Kd; compound concentrations:100 nM and 1000 nM (sheet 'Samples'); n = 1
# [30] = compound concentrations:100 nM and 1000 nM (sheet 'Samples')
# [31] = compound concentrations: 100 nM and 1000 nM (sheet 'Samples'), CATDS: 1
compound,measurement,setting,value
CC(C)Nc1ncc2cc(Oc3ccc(F)cc3F)c(=O)n(C)c2n1.Cl [RO3309180-001],potency estimated from few doses,[1],0.0685 µM
same,potency estimated from few doses,[2]; [30],0.439 µM
same,potency estimated from few doses,[3]; [30],0.0099 µM
same,potency estimated from few doses,[4],1.08 µM
same,potency estimated from few doses,[5],0.369 µM
same,potency estimated from few doses,[6],1.49 µM
same,potency estimated from few doses,[7],2.1 µM
Cl.Nc1c(C(=O)c2cccc(-c3ccncc3)c2)cnn1-c1ccc(F)cc1 [RO1165037-001],potency estimated from few doses,[8],1.81 µM
same,potency estimated from few doses,"[2]; compound concentrations: 100 nM and 1000 nM (sheet 'Samples'), CATDS: 0.53536571927793597",1.39 µM
CN1CCN(CCc2cccc(C(=O)c3cnn(-c4ccc(F)cc4)c3N)c2)CC1.Cl [RO1160347-001],potency estimated from few doses,[2]; [31],1.33 µM
O=c1[nH]c2nc(NC3CCOCC3)ncc2cc1Oc1ccc(F)cc1F [RO3310867-000],potency estimated from few doses,[1],0.15 µM
same,potency estimated from few doses,[2]; [30],0.655 µM
same,potency estimated from few doses,"[3]; compound concentrations: 100 nM and 1000 nM (sheet 'Samples'), CATDS: 0.37744016768512201",0.00996 µM
same,potency estimated from few doses,[4],0.554 µM
same,potency estimated from few doses,[5],0.0984 µM
same,potency estimated from few doses,[9],0.00598 µM
same,potency estimated from few doses,[7],0.781 µM
C[C@@H](Oc1cc(-n2cnc3cc(-c4ccnc(NCCS(C)(=O)=O)c4)ccc32)sc1C(N)=O)c1ccccc1Cl [GSK907232A],potency estimated from few doses,"[10]; compound concentrations: 100 nM and 1000 nM (sheet 'Samples'), CATDS: 0.38790530075406598",0.0806 µM
same,potency estimated from few doses,[11],0.0536 µM
same,potency estimated from few doses,[12],1.33 µM
same,potency estimated from few doses,[13],0.534 µM
CCOc1cc(N2CCC(O)CC2)ccc1Nc1ncc2c(n1)N(C)c1ccccc1C(=O)N2C [XMD8-92],potency estimated from few doses,[14],1.78 µM
CN(C)c1cc2c(Nc3ccc4c(cnn4Cc4ccccc4)c3)ncnc2cn1 [GW282974X],potency estimated from few doses,[15],1.47 µM
same,potency estimated from few doses,[16],0.989 µM
CN1CCN(CC#Cc2cccc(C(=O)c3cnn(-c4ccc(F)cc4)c3N)c2)CC1.Cl [RO1154309-001],potency estimated from few doses,"[2]; compound concentrations: 100 nM and 1000 nM (sheet 'Samples'), CATDS: 0.56724832291410499",0.811 µM
same,potency estimated from few doses,[17],1.31 µM
Cc1c(Cn2c(C)nn3c(=O)cc(N4CCOC(C)C4)nc23)cccc1C(F)(F)F (centres unmarked) [GSK2344444A],potency estimated from few doses,[14],2.25 µM
same,potency estimated from few doses,[18],1.81 µM
same,potency estimated from few doses,[19],1.56 µM
same,potency estimated from few doses,[20],0.0134 µM
same,potency estimated from few doses,[21],0.02 µM
Nc1c(C(=O)c2cccc(OCCN3CCOCC3)c2)cnn1-c1ccc(F)cc1 [RO5301104-000],potency estimated from few doses,[2]; [31],0.701 µM
C[C@@H](Oc1cc(-n2cnc3ccc(OC4CCN(C)CC4)cc32)sc1C(N)=O)c1ccccc1Cl [GSK579289A],potency estimated from few doses,[10]; [30],1.34 µM
same,potency estimated from few doses,[22],0.601 µM
same,potency estimated from few doses,[23],1.76 µM
same,potency estimated from few doses,[24],1.03 µM
Cl.Nc1c(C(=O)c2cccc(C#CCN3CCOCC3)c2)cnn1-c1ccc(F)cc1 [RO1153320-001],potency estimated from few doses,[25],0.815 µM
same,potency estimated from few doses,"[2]; compound concentrations: 100 nM and 1000 nM (sheet 'Samples'), CATDS: 0.52328893159992096",0.682 µM
CNC(=O)Oc1cc(C)c(/C=C/c2cncc(C(=O)NC)c2)c(C)c1 [GW432441X],potency estimated from few doses,[15],0.231 µM
same,potency estimated from few doses,[26],1.68 µM
same,potency estimated from few doses,[27],0.0453 µM
same,potency estimated from few doses,[16],0.0281 µM
same,potency estimated from few doses,[28],0.399 µM
same,potency estimated from few doses,[29],1.32 µM
